According to the supplement of paper PMC11732987, “Enantioselective OTUD7B fragment discovery through chemoproteomics screening and high-throughput optimisation” (Communications Chemistry, 2025):

Legend:
Assay in all cases: log2 ratio of Biotin-Ahx-Ub-VS probe labelling (fragment/DMSO); higher = less target engagement (more negative = stronger competition), active = hit call of the paper (q ≤ 0.05, log2 ratio ≤ -1)
Conditions in all cases: compound concentration: 200 uM; treatment time: 3 h
[1] = target: T1, USP19 (UniProt O94966)
T1 sequence (whole entry): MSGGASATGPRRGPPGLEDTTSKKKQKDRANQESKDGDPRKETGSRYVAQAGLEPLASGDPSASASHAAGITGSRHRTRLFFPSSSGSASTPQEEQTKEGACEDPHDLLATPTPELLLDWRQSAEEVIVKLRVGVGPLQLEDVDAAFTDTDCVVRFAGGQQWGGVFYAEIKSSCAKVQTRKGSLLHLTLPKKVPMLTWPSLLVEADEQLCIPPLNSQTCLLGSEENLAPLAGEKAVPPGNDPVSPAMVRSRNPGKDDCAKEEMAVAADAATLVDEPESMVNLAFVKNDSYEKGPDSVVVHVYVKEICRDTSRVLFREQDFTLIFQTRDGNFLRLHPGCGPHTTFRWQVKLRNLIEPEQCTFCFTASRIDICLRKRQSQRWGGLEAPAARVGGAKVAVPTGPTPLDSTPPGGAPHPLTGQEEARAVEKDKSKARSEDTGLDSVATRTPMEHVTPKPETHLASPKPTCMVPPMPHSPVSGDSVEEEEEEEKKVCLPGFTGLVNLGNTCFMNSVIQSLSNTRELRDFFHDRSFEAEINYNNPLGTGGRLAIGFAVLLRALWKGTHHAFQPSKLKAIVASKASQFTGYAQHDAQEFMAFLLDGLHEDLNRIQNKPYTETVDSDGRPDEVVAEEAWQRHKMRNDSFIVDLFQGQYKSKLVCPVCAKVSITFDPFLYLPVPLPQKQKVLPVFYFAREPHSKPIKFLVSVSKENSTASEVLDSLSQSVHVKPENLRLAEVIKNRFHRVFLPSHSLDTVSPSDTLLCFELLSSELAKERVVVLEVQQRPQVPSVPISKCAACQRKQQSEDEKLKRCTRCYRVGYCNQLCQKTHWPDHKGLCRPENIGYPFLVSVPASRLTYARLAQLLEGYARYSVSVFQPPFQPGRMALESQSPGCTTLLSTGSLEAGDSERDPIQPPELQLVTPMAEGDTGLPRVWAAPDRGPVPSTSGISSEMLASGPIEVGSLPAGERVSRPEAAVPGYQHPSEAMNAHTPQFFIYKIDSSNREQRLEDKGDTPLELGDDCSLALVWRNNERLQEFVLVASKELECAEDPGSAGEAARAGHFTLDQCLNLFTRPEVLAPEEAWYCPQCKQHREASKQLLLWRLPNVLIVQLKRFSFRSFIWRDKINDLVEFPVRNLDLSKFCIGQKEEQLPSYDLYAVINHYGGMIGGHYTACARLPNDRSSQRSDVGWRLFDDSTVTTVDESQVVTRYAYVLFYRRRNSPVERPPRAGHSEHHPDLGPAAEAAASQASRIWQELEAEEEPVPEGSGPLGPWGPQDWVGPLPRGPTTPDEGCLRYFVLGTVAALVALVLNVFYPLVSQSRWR
How it was run: (§1)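 HEK293T lysate in Tris/CHAPS/IGEPAL buffer with protease inhibitors (495 µg per sample) was given fragment at 200 µM or vehicle for 3 h, in triplicate. It then received Biotin-Ahx-Ub-VS at 0.5 µM final for 1 h. Labelled DUBs were NeutrAvidin-enriched, digested with LysC and trypsin, and run by diaPASEF LC-MS/MS. Values are average log2 fragment/vehicle ratios by unpaired t-test on global-median-normalised Spectronaut quantities of proteins with ≥2 unique peptides.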

[2] = target: T2, USP22 (UniProt Q9UPT9)
T2 sequence (whole entry): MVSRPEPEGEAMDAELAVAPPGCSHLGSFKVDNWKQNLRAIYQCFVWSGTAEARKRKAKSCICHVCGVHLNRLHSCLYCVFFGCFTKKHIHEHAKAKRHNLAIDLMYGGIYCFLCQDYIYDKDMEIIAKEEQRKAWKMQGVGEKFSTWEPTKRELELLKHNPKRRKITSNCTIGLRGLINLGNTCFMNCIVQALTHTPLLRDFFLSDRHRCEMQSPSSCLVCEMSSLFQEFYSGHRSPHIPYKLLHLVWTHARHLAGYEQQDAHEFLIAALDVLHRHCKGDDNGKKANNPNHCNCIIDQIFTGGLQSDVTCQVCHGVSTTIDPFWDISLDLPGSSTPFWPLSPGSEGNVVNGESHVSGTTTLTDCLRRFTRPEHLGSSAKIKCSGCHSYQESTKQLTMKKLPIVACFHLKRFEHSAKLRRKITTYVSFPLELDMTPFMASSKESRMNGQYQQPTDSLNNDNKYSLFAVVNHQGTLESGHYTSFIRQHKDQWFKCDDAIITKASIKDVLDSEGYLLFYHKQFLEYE
How it was run: as §1

[3] = target: USP24 (UniProt Q9UPU5)
How it was run: as §1

[4] = target: T3, USP25 (UniProt Q9UHP3)
T3 sequence (whole entry): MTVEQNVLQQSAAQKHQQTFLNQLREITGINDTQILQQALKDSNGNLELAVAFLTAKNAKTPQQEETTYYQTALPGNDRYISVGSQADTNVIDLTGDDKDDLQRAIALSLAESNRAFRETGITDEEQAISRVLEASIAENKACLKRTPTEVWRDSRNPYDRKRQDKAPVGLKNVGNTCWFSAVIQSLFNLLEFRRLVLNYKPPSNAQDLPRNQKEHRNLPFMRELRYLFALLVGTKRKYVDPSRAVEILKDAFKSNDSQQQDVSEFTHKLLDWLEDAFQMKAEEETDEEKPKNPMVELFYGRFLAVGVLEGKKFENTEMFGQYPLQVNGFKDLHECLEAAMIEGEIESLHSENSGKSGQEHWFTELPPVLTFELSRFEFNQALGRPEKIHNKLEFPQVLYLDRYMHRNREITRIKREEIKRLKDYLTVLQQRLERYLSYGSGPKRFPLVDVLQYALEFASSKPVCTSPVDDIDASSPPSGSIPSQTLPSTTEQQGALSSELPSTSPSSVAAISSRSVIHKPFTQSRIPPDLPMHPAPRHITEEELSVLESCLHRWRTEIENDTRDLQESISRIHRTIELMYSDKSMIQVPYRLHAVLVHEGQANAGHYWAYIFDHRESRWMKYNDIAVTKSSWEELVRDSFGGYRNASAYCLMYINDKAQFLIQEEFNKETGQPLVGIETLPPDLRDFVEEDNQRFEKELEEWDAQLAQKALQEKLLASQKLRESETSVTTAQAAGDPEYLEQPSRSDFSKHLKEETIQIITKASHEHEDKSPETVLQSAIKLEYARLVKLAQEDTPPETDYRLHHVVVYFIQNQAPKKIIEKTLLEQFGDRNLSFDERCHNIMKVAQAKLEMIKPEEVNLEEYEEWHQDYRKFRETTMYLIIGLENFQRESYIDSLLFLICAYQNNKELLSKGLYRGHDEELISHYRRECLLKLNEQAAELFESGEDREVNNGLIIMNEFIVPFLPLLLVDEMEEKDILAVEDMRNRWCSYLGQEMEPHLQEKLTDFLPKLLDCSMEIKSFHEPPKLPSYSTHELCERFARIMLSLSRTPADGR
How it was run: as §1

[5] = target: T4, USP28 (UniProt Q96RU2)
T4 sequence (whole entry): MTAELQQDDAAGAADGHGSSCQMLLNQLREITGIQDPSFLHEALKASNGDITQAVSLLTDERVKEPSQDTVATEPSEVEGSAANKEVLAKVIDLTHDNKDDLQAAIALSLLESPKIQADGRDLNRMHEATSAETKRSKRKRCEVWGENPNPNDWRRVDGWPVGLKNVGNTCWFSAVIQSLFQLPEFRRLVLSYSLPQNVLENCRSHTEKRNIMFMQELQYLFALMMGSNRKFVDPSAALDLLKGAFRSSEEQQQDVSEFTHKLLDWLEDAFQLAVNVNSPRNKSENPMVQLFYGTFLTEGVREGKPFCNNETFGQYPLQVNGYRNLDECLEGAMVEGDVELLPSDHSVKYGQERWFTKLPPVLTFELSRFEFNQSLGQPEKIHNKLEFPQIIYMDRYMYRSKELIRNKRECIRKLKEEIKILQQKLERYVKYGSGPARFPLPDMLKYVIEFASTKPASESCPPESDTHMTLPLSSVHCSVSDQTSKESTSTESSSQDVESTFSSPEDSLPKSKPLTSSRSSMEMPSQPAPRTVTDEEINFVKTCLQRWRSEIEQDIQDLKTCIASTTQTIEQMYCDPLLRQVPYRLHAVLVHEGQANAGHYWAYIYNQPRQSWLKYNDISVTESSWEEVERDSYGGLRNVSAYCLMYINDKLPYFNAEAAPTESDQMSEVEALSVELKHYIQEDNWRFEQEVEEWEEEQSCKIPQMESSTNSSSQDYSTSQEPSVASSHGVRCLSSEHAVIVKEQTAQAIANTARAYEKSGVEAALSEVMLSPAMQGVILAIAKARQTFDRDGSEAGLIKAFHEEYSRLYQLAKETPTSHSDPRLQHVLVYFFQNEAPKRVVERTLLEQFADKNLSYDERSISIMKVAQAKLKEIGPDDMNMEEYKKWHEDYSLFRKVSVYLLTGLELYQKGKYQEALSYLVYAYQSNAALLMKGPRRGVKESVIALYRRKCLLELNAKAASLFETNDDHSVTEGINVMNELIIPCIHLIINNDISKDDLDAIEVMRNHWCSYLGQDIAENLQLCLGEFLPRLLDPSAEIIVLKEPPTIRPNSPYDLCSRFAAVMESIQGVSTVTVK
How it was run: as §1

Measured: log2 ratio of Biotin-Ahx-Ub-VS probe labelling

Sequence of USP24 (Q9UPU5 whole entry): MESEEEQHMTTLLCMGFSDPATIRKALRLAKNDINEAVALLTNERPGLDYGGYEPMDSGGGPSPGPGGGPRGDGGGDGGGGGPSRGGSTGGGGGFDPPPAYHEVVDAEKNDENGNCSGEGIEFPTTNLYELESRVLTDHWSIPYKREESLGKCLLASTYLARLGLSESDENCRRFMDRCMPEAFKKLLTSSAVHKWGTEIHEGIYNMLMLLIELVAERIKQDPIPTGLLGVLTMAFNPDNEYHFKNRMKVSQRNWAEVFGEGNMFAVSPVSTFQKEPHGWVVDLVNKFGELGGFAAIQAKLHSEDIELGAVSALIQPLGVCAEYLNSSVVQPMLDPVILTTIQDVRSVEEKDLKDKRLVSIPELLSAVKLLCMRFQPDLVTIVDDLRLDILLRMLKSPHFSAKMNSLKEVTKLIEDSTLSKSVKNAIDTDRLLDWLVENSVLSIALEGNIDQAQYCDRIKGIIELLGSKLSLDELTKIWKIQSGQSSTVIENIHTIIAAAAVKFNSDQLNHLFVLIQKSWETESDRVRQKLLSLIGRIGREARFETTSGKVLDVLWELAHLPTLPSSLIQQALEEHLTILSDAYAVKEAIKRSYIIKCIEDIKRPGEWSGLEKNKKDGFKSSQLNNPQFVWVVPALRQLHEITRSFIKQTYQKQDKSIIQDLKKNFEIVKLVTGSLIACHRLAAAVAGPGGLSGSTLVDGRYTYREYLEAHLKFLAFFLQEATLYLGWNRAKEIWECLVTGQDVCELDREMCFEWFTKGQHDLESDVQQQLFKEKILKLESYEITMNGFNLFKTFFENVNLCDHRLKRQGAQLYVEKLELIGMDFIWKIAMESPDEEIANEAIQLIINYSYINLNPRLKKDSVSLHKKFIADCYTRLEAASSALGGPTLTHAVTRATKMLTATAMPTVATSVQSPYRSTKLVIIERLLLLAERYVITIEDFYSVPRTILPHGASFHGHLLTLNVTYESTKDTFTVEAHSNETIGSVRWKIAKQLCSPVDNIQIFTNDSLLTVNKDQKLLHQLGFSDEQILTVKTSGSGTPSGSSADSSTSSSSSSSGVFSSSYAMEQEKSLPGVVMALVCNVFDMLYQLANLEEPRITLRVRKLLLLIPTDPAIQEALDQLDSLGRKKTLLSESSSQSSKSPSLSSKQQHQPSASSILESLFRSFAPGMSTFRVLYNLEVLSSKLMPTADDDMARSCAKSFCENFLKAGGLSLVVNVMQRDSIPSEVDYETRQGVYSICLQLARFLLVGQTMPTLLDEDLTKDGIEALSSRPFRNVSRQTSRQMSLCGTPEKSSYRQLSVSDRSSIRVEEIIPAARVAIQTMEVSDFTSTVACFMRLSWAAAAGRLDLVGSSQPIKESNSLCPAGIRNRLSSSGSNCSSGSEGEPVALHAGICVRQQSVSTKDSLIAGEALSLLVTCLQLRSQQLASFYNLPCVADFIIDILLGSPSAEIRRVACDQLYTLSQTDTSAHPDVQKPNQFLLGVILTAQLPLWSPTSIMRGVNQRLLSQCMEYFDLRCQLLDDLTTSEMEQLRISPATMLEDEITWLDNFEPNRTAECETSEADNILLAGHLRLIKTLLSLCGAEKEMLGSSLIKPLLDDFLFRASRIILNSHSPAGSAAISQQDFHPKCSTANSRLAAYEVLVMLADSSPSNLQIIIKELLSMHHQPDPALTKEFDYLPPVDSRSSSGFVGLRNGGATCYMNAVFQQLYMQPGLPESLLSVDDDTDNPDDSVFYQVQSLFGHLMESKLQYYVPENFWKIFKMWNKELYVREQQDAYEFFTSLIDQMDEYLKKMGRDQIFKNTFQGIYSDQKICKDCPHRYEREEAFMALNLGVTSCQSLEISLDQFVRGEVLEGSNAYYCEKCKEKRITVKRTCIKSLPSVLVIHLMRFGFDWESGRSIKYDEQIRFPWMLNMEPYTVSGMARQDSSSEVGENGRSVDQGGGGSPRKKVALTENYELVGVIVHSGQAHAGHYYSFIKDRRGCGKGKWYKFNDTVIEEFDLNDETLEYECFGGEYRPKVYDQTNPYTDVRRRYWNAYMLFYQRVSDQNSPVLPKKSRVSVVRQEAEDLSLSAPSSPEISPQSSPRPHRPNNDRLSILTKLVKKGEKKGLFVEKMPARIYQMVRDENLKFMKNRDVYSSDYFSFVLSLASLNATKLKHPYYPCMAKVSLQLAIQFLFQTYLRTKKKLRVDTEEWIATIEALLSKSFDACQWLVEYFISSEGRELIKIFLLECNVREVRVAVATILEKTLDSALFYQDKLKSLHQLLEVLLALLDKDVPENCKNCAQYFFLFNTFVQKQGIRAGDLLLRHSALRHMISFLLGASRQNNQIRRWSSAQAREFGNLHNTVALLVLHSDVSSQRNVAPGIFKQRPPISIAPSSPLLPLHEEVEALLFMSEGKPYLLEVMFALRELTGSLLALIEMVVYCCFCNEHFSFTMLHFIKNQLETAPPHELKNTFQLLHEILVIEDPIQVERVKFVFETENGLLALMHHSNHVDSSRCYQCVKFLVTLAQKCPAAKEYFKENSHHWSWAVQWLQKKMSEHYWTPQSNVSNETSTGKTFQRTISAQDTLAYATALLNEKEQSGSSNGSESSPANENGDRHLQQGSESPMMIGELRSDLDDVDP

CC1CCc2onc(CNC(=O)CCl)c2C1 (stereo not given)
inactive: [1] 0.0516 | [2] 0.192 | [3] 0.0469 | [4] 0.00198 | [5] -0.19
